Mdm2-MdmX inh: human Mdm2/MdmX binding inhibition; O15151+Q00987; SaOS-2 split-luciferase Mdm2/MdmX complementation, luminescence; inhibition, % at 8 µM; 3% of 330,000 active; AID 485346;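 active = inhibition of at least 50% at 8 µM in the primary screen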
MPTP block: blocks calcium-induced mitochondrial swelling. AID 602449. 1.4% of 360,000 active. inhibition, % at 10 µM. isolated mouse mitochondria, Ca2+ swelling absorbance, 30 min;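 active = inhibition of 50% or more, scaled per plate between neutral and stimulator controls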;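 note: 0% = DMSO wells given calcium and 100% = 1 mM EGTA wells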
Beta apoptosis: beta cell apoptosis inhibition. INS-1E cytokine-induced death, ATP luminescence, 48 h; percent of positive-control rescue, neutral wells zero. 0.8% of 300,000 active. protection from apoptosis, % (no concentration beside the values);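 active = Every replicate reaches about 75%, or at least half do and their mean reaches it too, limit read from the data; inconclusive = At least half of replicates reach the limit but their mean does not; inactive = Under half of replicates reach the limit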;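 note: 0% = cytokine-treated negative control wells and 100% = positive control rescue; higher means more ATP so stronger rescue from cytokine killing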
CSC inhib: cancer stem cell inhibition. cancer stem cell-like cells viability, luminescence. inhibition, % at 7.5 µM. 1.1% of 300,000 active. AID 2717; in the data active = inhibition above about 75%; inconclusive = no clear call, values can overlap the other calls; tested in HMLE shEcad cells
Calb FLC: C. albicans growth modulation with fluconazole. C. albicans CaCi-2 (fluconazole-resistant clinical isolate) + fluconazole, Alamar Blue growth, 48 h. growth inhibition, % (test concentration not listed). 0.57% of 300,000 active. AID 1979;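 active = growth inhibition above about 58% in most replicates, limit read from the data, passing the limit was not always enough; inconclusive = exactly half the replicates above a set limit; inactive = most replicates below a set limit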;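 note: all wells also contain fluconazole at 8 µg/ml as a sub-toxic cotreatment; 0% = median of DMSO wells and 100% = median of geldanamycin control wells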
SKKanGAS inh: inhibitors of SKKanGAS S. pyogenes growth in kanamycin (SK-promoter or general growth effect); BacTiter-Glo, 6 h; inhibition, % at 7.5 µM; 1.3% of 300,000 active; AID 1662;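 active = mean replicate score, as percent of positive control median, at least 50; inconclusive = mean below 50 but one replicate at or above 50; inactive = mean and every replicate below 50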;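 note: strain carries kanamycin resistance gene driven by streptokinase promoter and grows in 40 µg/ml kanamycin; loss of luminescence reflects streptokinase promoter inhibition or plain growth inhibition; 0% = median of DMSO wells and 100% = positive control at its reference dose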
Mdm2 MdmX conf: confirmation of human Mdm2/MdmX interaction inhibitors | AID 489028 | Mdm2-MdmX binding, luminescent assay | inhibition, % at 8 µM | 55% of 10,000 active | shares compounds with Mdm2-MdmX inh; in the data active = inhibition above about 40%
Full FLuc ctr: counter-screen for Mdm2/MdmX inhibitors: full-length luciferase; SaOS-2 full-length luciferase counterscreen, luminescence; 77% of 6,200 active; AID 504607; inhibition, % at 8 µM; shares compounds with Mdm2-MdmX inh;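 active = mean inhibition at 8 µM reaching about 37%, which flags the compound as non-specific, limit read from the data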;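 note: p53-null SaOS-2 cells with luciferase driven by a doxycycline-inducible promoter; compound on cells about two nights before reading with doxycycline added after day one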
The depositor's hits bear a star; ? = inconclusive; · = no result shown. Hits are enriched below; roughly 5.4% of the tested compounds scored in any of these assays.

SMILES	Mdm2-MdmX inh	MPTP block	Beta apoptosis	CSC inhib	Calb FLC	SKKanGAS inh	Mdm2 MdmX conf	Full FLuc ctr
CC(C)C[C@H](NC(=O)c1[nH]cnc1C(=O)Nc1ccccc1)C(=O)OC(C)(C)C	57*	1	36	-15	22	63*	15	·
CCN(CC)CCCNC(=O)c1cc2c(-c3cccc(OC)c3)nn(C)c2s1	23	-1	2	31	-2	3	·	·
O=C(c1ccc(S(=O)(=O)Cc2ccccc2Cl)c([N+](=O)[O-])c1)N1CCOCC1	51*	1	-44	11	5	0	42*	49*
Cc1cccc(-n2c(O)c(C=Nc3ccc4c(c3)OCO4)c3ccccc3c2=O)n1	28	-1	5	2	-1	5	·	·
COC1=CC(=O)OC(c2cccc(OC)c2)C1 (stereo unspecified)	·	3	·	·	·	·	·	·
CCCn1nc(C(=O)NNC(=O)Cc2ccc(S(=O)(=O)N3CCOCC3)s2)c2ccccc2c1=O	12	-1	-6	-2	-3	-6	·	·
CCOC(=O)C(NC(C)=O)(NS(=O)(=O)c1ccccc1)C(F)(F)F (stereo unspecified)	11	1	-3	10	-7	6	·	·
Cc1cccc(-c2nnn3c2nc(NCCc2ccc(S(N)(=O)=O)cc2)c2ccccc23)c1	67*	0	4	-6	2	7	50*	74*
Cc1c(C#N)c(NC(=O)CCl)n(Cc2ccccc2)c1C	94*	0	3	33	97*	11	86*	38*
CC(Oc1ccc(F)cc1)C(=O)Nc1nc(-c2ccccn2)cs1 (stereo unspecified)	77*	-2	20	36	0	107*	84*	36
O=[N+]([O-])c1ccc(-c2nc(Nc3ccc(O)cc3)c3ccccc3n2)cc1	70*	4	8	47	3	18	28	·
CC1Cc2ccccc2N1C(=O)c1cc2c(=O)n3ccccc3nc2n1C (stereo unspecified)	53*	0	0	18	34	2	10	·
Cc1ccc(NCc2ccco2)cc1C	-11	-3	-5	-3	-22	1	·	·
Cc1c(C)c2cc(Cl)c(OCC(=O)Nc3ccccn3)cc2oc1=O	·	0	·	·	·	·	·	·
COc1ccc2nc(N3C(=O)/C(=C/c4ccccc4)NC3=S)sc2c1	54*	23	14	-3	-9	92*	38	·
COc1ccccc1N1CCN(C2CCN(C(=O)c3cccs3)CC2)CC1	16	0	-3	-6	2	2	·	·
Cc1ccc(C)c(CN2C(=O)c3ccccc3S(=O)c3ccc(C(=O)N4CCN(c5ccccn5)CC4)cc32)c1 (stereo unspecified)	99*	5	8	52	17	15	89*	54*
Cc1cc(O)cc2c1O[C@@](C)(CCC[C@@H](C)CCC[C@@H](C)CCCC(C)C)CC2	4	-2	-6	5	·	·	·	·
COC(=O)c1ccc(NS(=O)(=O)c2cc3c4c(c2)CCC(=O)N4CCC3)cc1	1	0	-1	-13	-3	2	·	·
O=c1oc2ccccc2cc1-c1ccc(O)cc1	-95	1	-7	4	-20	-7	·	·
COc1ccc(Sc2nnc(Cc3ccccc3)c3ccccc23)cc1	72*	-1	-7	62	10	12	48*	88*
COc1ccc(OC)c(C2=Nn3c(nnc3-c3cc(OC)c(OC)c(OC)c3)SC2)c1	39	-1	25	-8	-12	30	·	·
Cc1csc(SCC(=O)c2cc(C)n(Cc3cccs3)c2C)n1	66*	7	14	-8	3	9	79*	107*
CC(=O)Nc1ccc(SCC(=O)c2cc(C)n(-c3ccccc3F)c2C)cc1	72*	6	-1	87*	-13	-6	82*	73*
Cc1csc(NC(=O)Cc2coc3cc(C)c(C(C)C)cc23)n1	80*	0	3	·	5	23	69*	57*
SMILES	Mdm2-MdmX inh	MPTP block	Beta apoptosis	CSC inhib	Calb FLC	SKKanGAS inh	Mdm2 MdmX conf	Full FLuc ctr
COc1cc(C2CC(=O)c3cnc(N4CCN(Cc5ccccc5)CC4)nc3C2)cc(OC)c1OC (stereo unspecified)	52*	4	15	53	-9	-1	68*	52*
CC1CCN(S(=O)(=O)CCNC(=O)c2ccc(F)cc2)CC1	6	1	-1	·	-2	-2	·	·
CS(=O)(=O)c1ccc(-c2nnc(NC(=O)c3cccc(N4C(=O)CCC4=O)c3)o2)cc1	16	-1	·	-7	0	2	·	·
CC(=O)N1CCc2c(sc(NC(=O)C3CC3)c2-c2nc3ccccc3s2)C1	20	-1	22	21	1	19	·	·
C[C@H]1C=CC(=O)O[C@H]1c1ccccc1	50*	0	-66	-11	-7	1	8	·
COc1ccccc1N1CCN(C(=O)c2sc3ncnc(N4CCN(c5ccccn5)CC4)c3c2C)CC1	56*	-1	-2	·	-15	23	48*	88*
Cc1cccc(OCCCC(=O)NNC(=O)c2ccncc2)c1	27	0	·	·	·	·	·	·
Fc1ccccc1/C=N/Nc1nc(-c2ccccn2)nc2ccccc12	82*	·	105*	37	-6	12	78*	57*
COc1ccc(S(=O)(=O)Nc2nnc(C(C)(C)C)s2)cc1	-7	1	·	·	?	-4	·	·
Cc1c(C)c2ccc(OCC(=O)Nc3ccccn3)c(C)c2oc1=O	88*	0	-6	38	3	25	90*	52*
Cn1c(=O)c2c(nc(N/N=C/c3cccnc3)n2Cc2ccccc2)n(C)c1=O	19	7	·	-3	1	-1	·	·
CCOc1ccc(/C=N/NC(=S)Nc2c(C)cccc2C)cc1	52*	0	4	6	2	11	15	·
COc1cc(OC)c2c(-c3cccc(-c4ccc(OC)c(OC)c4)c3)cc(=O)oc2c1	63*	0	·	·	·	·	52*	86*
COc1cc2c3c(c1)c(C1=NC(=S)NC1=O)c(O)n3C(C)(C)C=C2C	27	7	3	9	0	15	·	·
CCOC(=O)C(C)Oc1nc(Oc2ccccc2)nc(N(C)C)n1 (stereo unspecified)	-8	0	2	·	·	-4	·	·
CN(C)c1ccc(/C=N/NC(=O)c2cc(-c3ccc4c(c3)OCO4)n[nH]2)cc1	52*	5	·	66	2	13	54*	65*

Bioassay records (PubChem)
